The AC50 is the concentration at which the activity in the assay is half-maximal.

Read-out in assay [1]: Thrombomodulin, THBD (gene 7056)
As to the kind of experiment: BSK_CASM3C_Thrombomodulin: BioMAP Diversity Plus: CASM3C Assay for Thrombomodulin Biomarker Activity (AID 2283051).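 Also: thrombomodulin protein level measured by ELISA 24 h after dosing.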 The settings on record: primary human coronary artery smooth muscle cells; actives raise or lower the signal.

Read-out in assay [2]: Tissue Factor, F3 (gene 2152)
As to the kind of experiment: BSK_CASM3C_TissueFactor: BioMAP Diversity Plus: CASM3C Assay for Tissue Factor Biomarker Activity (AID 2283052).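 Also: cell surface tissue factor protein level read by ELISA.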 The settings on record: primary human coronary artery smooth muscle cells; actives raise or lower the signal.

Read-out in assay [3]: Interferon-gamma inducible Protein 10 (IP10), CXCL10 (gene 3627)
As to the kind of experiment: BSK_hDFCGF_IP10: BioMAP Diversity Plus: hDFCGF Assay for Interferon-gamma inducible Protein 10 (IP10) Biomarker Activity (AID 2283053). The settings on record: primary human foreskin fibroblasts; actives raise or lower the signal. In a few lines: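 Chemical-treated human skin fibroblasts (primary) were sampled at 24 h for IP-10 by ELISA. Both increases and decreases relative to DMSO were scored.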

Read-out in assay [4]: Urokinase-type plasminogen activator receptor (uPAR), PLAUR (gene 5329)
As to the kind of experiment: BSK_CASM3C_uPAR: BioMAP Diversity Plus: CASM3C Assay for Urokinase-type plasminogen activator receptor (uPAR) Biomarker Activity (AID 2283054).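 Also: cell-surface uPAR protein level quantified by ELISA.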 The note with it: primary human coronary artery smooth muscle cells; actives raise or lower the signal.

Read-out in assay [5]: Vascular cell adhesion molecule 1 (VCAM1), VCAM1 (gene 7412)
As to the kind of experiment: BSK_CASM3C_VCAM1: BioMAP Diversity Plus: CASM3C Assay for Vascular cell adhesion molecule 1 (VCAM1) Biomarker Activity (AID 2283055).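 Also: VCAM-1 protein level quantified by ELISA on the cells.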 The settings on record: primary human coronary artery smooth muscle cells; actives raise or lower the signal.

Read-out in assay [6]: Collagen III, COL3A1 (gene 1281)
As to the kind of experiment: BSK_hDFCGF_CollagenIII: BioMAP Diversity Plus: hDFCGF Assay for Collagen III Biomarker Activity (AID 2283056). The settings on record: primary human foreskin fibroblasts; actives raise or lower the signal. In a few lines:
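Human foreskin fibroblast primary cultures sampled 24 h after dosing; Collagen III quantified by ELISA. Signal fitted bidirectionally against DMSO baseline.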

Read-out in assay [7]: Epidermal growth factor receptor (EGFR), EGFR (gene 1956)
As to the kind of experiment: BSK_hDFCGF_EGFR: BioMAP Diversity Plus: hDFCGF Assay for Epidermal growth factor receptor (EGFR) Biomarker Activity (AID 2283057). The settings on record: primary human foreskin fibroblasts; actives raise or lower the signal. In a few lines: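 Cell-based multiplexed assay in primary human foreskin fibroblasts. EGFR is read by ELISA 24 h after treatment and compared with DMSO controls.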

Read-out in assay [8]: Interleukin-8 (IL8), CXCL8 (gene 3576)
As to the kind of experiment: BSK_hDFCGF_IL8: BioMAP Diversity Plus: hDFCGF Assay for Interleukin-8 (IL8) Biomarker Activity (AID 2283058). The note with it: primary human foreskin fibroblasts; actives raise or lower the signal. In a few lines: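 Primary human foreskin fibroblasts (hDFCGF system) dosed with chemical; IL-8 measured by ELISA 24 hours later. Bidirectional curve fitting relative to DMSO baseline; cytotoxicity tracked in parallel cultures by SRB total protein staining.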

Assay [9] can be described thus: BSK_hDFCGF_Proliferation: Cell Proliferation Assessment in the BioMAP Diversity Plus: hDFCGF Assay (AID 2283059).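 Also: curves fitted for both rise and fall of signal versus DMSO baseline.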 The note with it: primary human foreskin fibroblasts. Put shortly:
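Total protein read at 560 nm after 0.1% SRB staining of TCA-fixed human skin fibroblasts, […]. Activity is fitted in both directions relative to DMSO as baseline.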

Read-out in assay [10]: Macrophage colony-stimulating factor (MCSF), CSF1 (gene 1435)
As to the kind of experiment: BSK_hDFCGF_MCSF: BioMAP Diversity Plus: hDFCGF Assay for Macrophage colony-stimulating factor (MCSF) Biomarker Activity (AID 2283060). The note with it: primary human foreskin fibroblasts; actives raise or lower the signal. In a few lines:
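Human foreskin fibroblast primary cultures; M-CSF measured by ELISA 24 hours after chemical dosing. Bidirectional fitting relative to DMSO, with overt cytotoxicity tracked by parallel SRB total-protein staining (0.1% SRB, 10% TCA fixation, 560 nm).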

Assay [11] can be described thus: BSK_hDFCGF_SRB: Viability Assessment in the BioMAP Diversity Plus: hDFCGF Assay (AID 2283061).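 Also: cells exposed to compound for 24 h before the read.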 The settings on record: primary human foreskin fibroblasts. In a few lines:
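Human foreskin fibroblasts in 96-well plates were treated 24 h. Total protein was measured by 0.1% SRB staining after 10% TCA fixation, read at 560 nm. Data were fitted bidirectionally against DMSO.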

Read-out in assay [12]: TIMP metallopeptidase inhibitor 1 (TIMP1), TIMP1 (gene 7076)
As to the kind of experiment: BSK_hDFCGF_TIMP1: BioMAP Diversity Plus: hDFCGF Assay for TIMP metallopeptidase inhibitor 1 (TIMP1) Biomarker Activity (AID 2283062). The note with it: primary human foreskin fibroblasts; actives raise or lower the signal. Put shortly: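 Human foreskin fibroblast primary cultures dosed for 24 h; secreted/surface TIMP-1 quantified by ELISA. Bidirectional curve fitting against DMSO baseline; cytotoxicity tracked in parallel cultures by SRB total-protein staining.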

Read-out in assay [13]: Monokine induced gamma interferon (MIG), CXCL9 (gene 4283)
As to the kind of experiment: BSK_hDFCGF_MIG: BioMAP Diversity Plus: hDFCGF Assay for Monokine induced gamma interferon (MIG) Biomarker Activity (AID 2283063). The settings on record: primary human foreskin fibroblasts; actives raise or lower the signal. In a few lines: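 MIG/CXCL9 measured by ELISA 24 h after dosing primary human skin fibroblasts. Activity fitted in both directions against DMSO controls. Cytotoxicity was checked in parallel cultures by SRB staining read at 560 nm.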

Read-out in assay [14]: Matrix Metallopeptidase 1 (MMP1), MMP1 (gene 4312)
As to the kind of experiment: BSK_hDFCGF_MMP1: BioMAP Diversity Plus: hDFCGF Assay for Matrix Metallopeptidase 1 (MMP1) Biomarker Activity (AID 2283064). The note with it: primary human foreskin fibroblasts; actives raise or lower the signal. Put shortly:
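Human foreskin fibroblasts exposed to chemical for 24 h; MMP1 detected by ELISA, with DMSO as baseline for bidirectional fitting.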

Read-out in assay [15]: Vascular cell adhesion molecule 1 (VCAM1), VCAM1 (gene 7412)
As to the kind of experiment: BSK_hDFCGF_VCAM1: BioMAP Diversity Plus: hDFCGF Assay for Vascular cell adhesion molecule 1 (VCAM1) Biomarker Activity (AID 2283065).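 As to AC50: VCAM-1 protein level quantified by ELISA after 24 h chemical exposure.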 The note with it: primary human foreskin fibroblasts; actives raise or lower the signal. In a few lines:
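Human foreskin fibroblast primary cells dosed with chemical, VCAM-1 measured by ELISA at 24 h. Bidirectional curve fitting relative to DMSO as negative control/baseline.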

Read-out in assay [16]: Plasminogen activator inhibitor-1 (PAI1), SERPINE1 (gene 5054)
As to the kind of experiment: BSK_hDFCGF_PAI1: BioMAP Diversity Plus: hDFCGF Assay for Plasminogen activator inhibitor-1 (PAI1) Biomarker Activity (AID 2283066). The note with it: primary human foreskin fibroblasts; actives raise or lower the signal. Put shortly:
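Human skin fibroblast cultures receive chemical for 24 h before PAI-1 is measured by ELISA; signal changes are fitted bidirectionally against DMSO-treated wells.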

Read-out in assay [17]: Intercellular Adhesion Molecule 1 (ICAM1), ICAM1 (gene 3383)
As to the kind of experiment: BSK_KF3CT_ICAM1: BioMAP Diversity Plus: KF3CT Assay for Intercellular Adhesion Molecule 1 (ICAM1) Biomarker Activity (AID 2283067). The note with it: primary human keratinocytes with fibroblasts; actives raise or lower the signal. In a few lines: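 Human keratinocyte–foreskin fibroblast co-culture was treated for 24 h. Cell-surface ICAM-1 was quantified by ELISA, fitted bidirectionally relative to DMSO. Cytotoxicity was checked in parallel cultures by SRB total-protein staining.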

Read-out in assay [18]: Interferon-gamma inducible Protein 10 (IP10), CXCL10 (gene 3627)
As to the kind of experiment: BSK_KF3CT_IP10: BioMAP Diversity Plus: KF3CT Assay for Interferon-gamma inducible Protein 10 (IP10) Biomarker Activity (AID 2283068). The settings on record: primary human keratinocytes with fibroblasts; actives raise or lower the signal. In a few lines:
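Human keratinocyte plus foreskin fibroblast primary co-culture exposed to test chemical for 24 h; IP-10 measured by ELISA. Concentration-response fitted bidirectionally against DMSO control as baseline.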

Assay [19] is described as follows: BSK_KF3CT_SRB: Viability Assessment in the BioMAP Diversity Plus: KF3CT Assay (AID 2283069).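 Also: read 24 h after compound addition; fitted for both signal gain and loss against DMSO baseline.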 The note with it: primary human keratinocytes with fibroblasts. In a few lines:
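Overt cytotoxicity is assessed as total protein by sulforhodamine B staining in parallel human skin co-cultures at 24 h after dosing. DMSO serves as negative control and baseline.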

Read-out in assay [20]: Interleukin-1 alpha (IL1a), IL1A (gene 3552)
As to the kind of experiment: BSK_KF3CT_IL1a: BioMAP Diversity Plus: KF3CT Assay for Interleukin-1 alpha (IL1a) Biomarker Activity (AID 2283070). The note with it: primary human keratinocytes with fibroblasts; actives raise or lower the signal. Put shortly: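 Readout is IL-1a level by ELISA, compared bidirectionally with DMSO as baseline. Cells: human keratinocytes co-cultured with foreskin fibroblasts, harvested 24 h post-dose.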

Values joined by “and” are separate entries in the source; they are usually repeats but may differ in a detail not shown here. Identical values can stand only once. The source holds several records for some structures; these can differ, active in one and inactive in another. Active and inactive are the calls of the source. The calls were made as follows: active = hit-call score of the fitted dose curve at least 0.9, where 1 is the maximum; inactive = score below 0.9.

`Oc1cccc(-c2ccccc2)c1`: the outcome in assay [1], in assay [3], in assay [4], in [7], in assay [8] and in [12] was inactive. The result in assay [13], in [14], in assay [16], in assay [17], in assay [18] and in assay [19] was inactive. Moreover, the AC50 in assay [2] is 20 µM (active); in assay [5], 31.7 µM (active); in [6], 30 µM (active); in [9], 35.3 µM (active); in assay [10] it was 33.7 µM (active); in [11] it was 30.7 µM (active). In addition, the concentration at half-maximal activity (AC50) was 31.6 µM (active) in assay [15] and 20 µM (active) in assay [20].
For the compound `OC(Cc1ccccc1Cl)(Cn1[nH]cnc1=S)C1(Cl)CC1` (stereo not drawn), the outcome in assay [1], in assay [7], in [8], in assay [11], in [12] and in [14] was inactive. For the same compound, the outcome in assay [16], in [17], in assay [18], in assay [19] and in assay [20] was inactive. The AC50 in [2] is 15.3 µM (active); in assay [3] it was 29.5 µM (active); in assay [4], 32.5 µM (active); in assay [5], 36.3 µM (active); in assay [6], 9.86 µM (active); in [9], 35.2 µM (active). Also, the AC50 in assay [10] was 15 µM (active); in assay [13] it was 33.3 µM (active); in assay [15], 17.8 µM (active).
As for `Clc1cccc(Cl)c1Cl`, the outcome in assay [1], in [2], in assay [3], in assay [4], in assay [5] and in [6] was inactive. In addition, the result in assay [7], in [8], in [9], in assay [10], in assay [11] and in [12] was inactive. In addition, the outcome in assay [13], in [14], in assay [15], in assay [16], in assay [17] and in assay [18] was inactive. Also, the result in assay [19] and in assay [20] was inactive.
Turning to `N#CCCC(Br)(C#N)CBr` (stereo not drawn), the AC50 is 20 µM (active) in assay [1]; 12.7 µM (active) in [2]; 3.73 µM (active) in assay [3]; 15.6 µM (active) in assay [4]; 11.9 µM (active) in [5]; 17 µM (active) in assay [6]. The concentration at half-maximal activity (AC50) in assay [8] was 12.7 µM (active); in [9], 0.4 µM (active); in assay [10], 5.08 µM (active); in assay [11], 7.68 µM (active); in assay [12] it was 4.28 µM (active); in assay [13] it was 6.19 µM (active). Besides, the concentration at half-maximal activity (AC50) in [14] is 11.8 µM (active); in assay [15], 3.74 µM (active); in assay [16] it was 9.61 µM (active); in [17] it was 26.8 µM (active); in assay [18], 33.1 µM (active); in assay [19], 20 µM (active). Further, the half-maximal activity concentration (AC50) in assay [20] was 14.4 µM (active). Moreover, the outcome in assay [7] was inactive.
On to `CC1(C)[C@H](C(=O)O[C@H](C#N)c2cccc(Oc3ccccc3)c2)[C@@H]1/C=C(\Cl)C(F)(F)F`, for which the concentration at half-maximal activity (AC50) in assay [1] is 5.06 µM (active) and 7.16 µM (active); in assay [6], 9.08 µM (active); in assay [9], 7.37 µM (active); in [14] it was 0.0141 µM (active). The outcome in [2], in assay [3], in assay [4], in assay [5], in [6] and in assay [7] was inactive. Besides, the outcome in assay [8], in [9], in assay [10], in [11], in [12] and in assay [13] was inactive. In addition, the outcome in assay [14], in assay [15], in [16], in assay [17], in [18] and in assay [19] was inactive. For the same compound, the result in assay [20] was inactive.
On to `Nc1ccc(N)cc1`, for which the outcome in assay [1], in assay [2], in [3], in [4], in [5] and in assay [6] was inactive. The outcome in assay [7], in assay [8], in assay [9], in assay [10], in assay [11] and in assay [12] was inactive. Also, the outcome in [13], in assay [14], in assay [15], in assay [16], in [17] and in assay [18] was inactive. In addition, the result in assay [19] and in assay [20] was inactive.
